Inconclusive results are not listed. Calls of active or inactive are those of the source. The call rests on the fitted dose curve; in most records, active means well fitted curve in the direction sought with a large enough effect; inconclusive means small, poorly fitted or top-dose-only effect, or another doubt; inactive means no such curve, though single readings can be large; an effect the other way counts as inactive or inconclusive.
Key:
[1] = molecular target: Cellular tumor antigen p53 (Homo sapiens) (UniProt P04637); assay: Primary qHTS for small molecule compounds that upregulate eGFP-tagged delta133p53alpha (in N-terminal) cells. (AID 2060322); details: NCI-H358 eGFP-delta133p53alpha fluorescence, 24 h; activation: active compounds read high;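 further: series mostly up to about 56 µM; 0% = DMSO vehicle and 100% = reference activator; nearly all actives have a fitted effect of over 75% in size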
Procedure, shortened: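 NCI-H358 cells pre-induced 24 h with 10 ng/ml doxycycline to express N-terminal eGFP-delta133p53alpha, then dosed 24 h at 37C without doxycycline; fixed, Hoechst-stained, GFP intensity by laser scanning cytometry, normalized to DMSO (0%) and 57.5 uM 5-azacytidine (100%).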

[2] = molecular target: Aldehyde dehydrogenase, mitochondrial (Homo sapiens) (UniProt P05091); assay: qHTS for Inhibitors of the Aldehyde Dehydrogenase Family (ALDH2) Primary screen (AID 2061308);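 further: plate controls were vehicle for no effect and reference inhibitor for full effect; nearly all actives have a fitted effect of over 55% in size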
[3] = molecular target: Retinaldehyde dehydrogenase 3 (Homo sapiens) (UniProt P47895); assay: qHTS for Inhibitors of the Aldehyde Dehydrogenase Family (ALDH1A3) Primary screen (AID 2061315);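 further: plate controls were DMSO vehicle for no effect and reference inhibitor for full effect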

Sequence of Cellular tumor antigen p53 (Homo sapiens) (P04637 whole entry, looked up): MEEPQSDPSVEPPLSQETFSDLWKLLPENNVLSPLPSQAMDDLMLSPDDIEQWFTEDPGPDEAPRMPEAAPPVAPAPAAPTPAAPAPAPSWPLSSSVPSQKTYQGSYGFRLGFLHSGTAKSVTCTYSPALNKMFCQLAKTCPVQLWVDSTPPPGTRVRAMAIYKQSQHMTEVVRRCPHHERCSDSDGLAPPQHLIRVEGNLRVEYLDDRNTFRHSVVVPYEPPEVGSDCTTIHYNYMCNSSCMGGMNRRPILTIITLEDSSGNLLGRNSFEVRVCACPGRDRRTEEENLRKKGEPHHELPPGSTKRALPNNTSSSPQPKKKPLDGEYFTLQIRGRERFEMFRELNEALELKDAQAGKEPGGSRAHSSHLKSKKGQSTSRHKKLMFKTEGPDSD

CCCCc1ccc(NS(=O)(=O)c2ccc(F)cc2)cc1
inactive: activation [1] -9.55% | Potency [2] | Potency [3]

CC1OC(OC2C(C)OC(OC3C(OC(=O)C45CCC(C)(C)CC4C4=CCC6C7(C)CCC(OC8OC(C(=O)O)C(O)C(O)C8OC8OC(CO)C(O)C(OC9OC(C)C(O)C(O)C9O)C8O)C(C)(CO)C7CCC6(C)C4(C)CC5)OC(CO)C(O)C3O)C(O)C2O)C(O)C(O)C1O (centres undefined)
inactive: activation [1] 13.4% | activity change, negative = inhibition [2] -1.8% [at 11.2 µM] | activity change, negative = inhibition [3] -5.04% [at 11.2 µM]

C[C@]12C[C@@H](O)[C@@H]3C[C@@]1(O[C@@H]1O[C@H](CO)[C@@H](O)[C@H](O)[C@H]1O)[C@]3(COC(=O)c1ccccc1)C(=O)O2
inactive: activation [1] 25.9% | Potency [2] | Potency [3]

CC(=O)OC1CCC2(C)C(CCC3(C)C2CC=C2C4CC(C)(C)CCC4(C)CCC23C)C1(C)C(=O)O (centres undefined)
inactive: activation [1] 27.7% | Potency [2] | Potency [3]

O=C(O)c1cccc(CN2C(=O)/C(=C(\c3ccccc3)c3ccc(Cl)cc3)c3ccccc32)c1
inactive: activation [1] -4.46% | Potency [2] | Potency [3]

C=CC(C)(C)C12C=C(OC)C(=O)N3C(C(C)C)C(=O)NC31N(OC)c1ccccc12 (centres undefined)
inactive: activation [1] -9.16% | Potency [2] | Potency [3]

COC1OC(O)C2(CCC3(O2)C(C)CC2OC(=O)C4(C)CCCC3(C)C24)C1O (centres undefined)
inactive: activation [1] 9.92% | Potency [2] | Potency [3]

CCCOc1ccc(S(=O)(=O)N2CCN(CCO)CC2)cc1-c1nc2c(CCC)cn(CC)c2c(=O)[nH]1
inactive: activation [1] -0.893% | Potency [2] | Potency [3]

Source: PubChem BioAssay (NCATS)
